SMILES strings stand for the structures.

The first assay concerns the target T1, Tyrosine-protein kinase TXK (Homo sapiens) (UniProt P42681).
T1 sequence (whole entry): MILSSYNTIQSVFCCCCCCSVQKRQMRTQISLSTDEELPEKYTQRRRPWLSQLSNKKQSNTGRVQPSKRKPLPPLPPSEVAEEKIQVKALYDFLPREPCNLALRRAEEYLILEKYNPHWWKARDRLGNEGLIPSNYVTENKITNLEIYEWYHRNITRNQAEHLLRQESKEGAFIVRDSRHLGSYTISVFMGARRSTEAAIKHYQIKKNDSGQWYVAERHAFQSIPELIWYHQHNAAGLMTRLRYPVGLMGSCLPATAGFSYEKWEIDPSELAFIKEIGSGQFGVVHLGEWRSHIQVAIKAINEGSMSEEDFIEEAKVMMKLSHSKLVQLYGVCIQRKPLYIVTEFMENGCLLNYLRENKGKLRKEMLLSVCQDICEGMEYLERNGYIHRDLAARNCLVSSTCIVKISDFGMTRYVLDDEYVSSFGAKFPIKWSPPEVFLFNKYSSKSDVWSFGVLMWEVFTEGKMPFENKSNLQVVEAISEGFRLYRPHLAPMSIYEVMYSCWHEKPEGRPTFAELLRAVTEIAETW
The conditions noted are these: at 0.1 µM.
Regarding `NC(=O)c1ccc(Oc2nccc(-c3c(-c4ccc(F)cc4)ncn3C3CCNCC3)n2)cc1`, the inhibition came out at 8.98%.
Regarding `Fc1ccc(-c2ncn(CCCN3CCOCC3)c2-c2ccncc2)cc1`, the inhibition worked out at 1.42%.
Take `COc1cccc(/C=N/Nc2ncnc3c2cnn3-c2cccc(OC)c2)c1`: the inhibition stood at 3.48%.
On to `N#Cc1ccc(Oc2nccc(-c3c(-c4ccc(F)cc4)ncn3C3CCNCC3)n2)cc1`, for which the inhibition is -0.35%.
For the compound `COc1ccc(-c2ccc3c(NC(=O)C4CC4)n[nH]c3n2)cc1`, the inhibition was 2.08%.
For `O=C(Nc1n[nH]c2cc(-c3ccccc3)ccc12)C1CC1`, the inhibition is 8.18%.
`COC(=O)Nc1nc2ccc(Sc3ccc(NC(=O)Nc4cc(C(F)(F)F)ccc4F)cc3)cc2[nH]1`: the inhibition came to 3.58%.
The same measure, in the same setting: for `CN(c1ccc(NC(=O)Nc2c(Cl)cccc2Cl)cc1)c1ccnc(Nc2cccc(CS(C)(=O)=O)c2)n1` the value was 9.28%; for `O=C1Nc2ccc(I)cc2C1=Cc1cc(Br)c(O)c(Br)c1`, 7.46%; for `Clc1ccc(CNc2nccc(-c3cnn4ncccc34)n2)cc1`, 2.07%.
Consider `C/C(Nc1ccc(S(N)(=O)=O)cc1)=C1/C(=O)Nc2ccccc21`, for which the inhibition was -0.52%.
Consider `CCc1nccc2c1nc(-c1nonc1N)n2CC`, for which the inhibition stood at 3.63%.
For the compound `NC(=O)c1cc(-c2ccncc2)cc(-c2ccccc2)c1N`, the inhibition came to 45%.
As to `COc1cc(Nc2ncc(-c3ccccc3)o2)cc(OC)c1OC`, the inhibition stood at 1.07%.
In the case of `NS(=O)(=O)c1ccc(N/N=C2\C(=O)Nc3ccc(-c4cnco4)cc32)cc1`, the inhibition is -3.23%.
In the case of `COc1cc2ncn(-c3cc(OCCc4ccccc4)c(C(N)=O)s3)c2cc1OC`, the inhibition turned out to be 2.33%.
On the same count and under the same terms, the same measure for `Cc1nnc(-c2ccc(C)c(-c3ccc(C(=O)NCc4ccc(Cl)cc4)cc3)c2)o1`: -0.45%; for `C#Cc1cccc(Nc2ncnc3ccc(OCCCCNCCS(C)(=O)=O)cc23)c1`: 5.2%.
Turning to `COc1cccc(-n2cnc3c(N/N=C/c4ccncc4)ncnc32)c1`, the inhibition was -1.8%.
Take `COc1ccc2cc(-c3c(-c4ccncc4)nc(-c4ccc(S(C)(=O)=O)cc4C)n3C)ccc2c1`: the inhibition amounted to 3.55%.
In the case of `COc1ccc2ncn(-c3cc(O[C@H](C)c4ccccc4Cl)c(C(N)=O)s3)c2c1`, the inhibition is -5.63%.
Consider `O=C1NC(=O)C(c2cccc(Cl)c2)=C1Nc1ccc(Cl)c(C(=O)O)c1`, for which the inhibition turned out to be 2.81%.
On to `CN1CCN(CCCNc2nc3ccc(Oc4ccc(NC(=O)Nc5cc(C(F)(F)F)ccc5F)cc4)cc3[nH]2)CC1`, for which the inhibition worked out at 1%.
As to `C[C@@H](Oc1cc(-n2cnc3ccc(OC4CCN(C)CC4)cc32)sc1C(N)=O)c1ccccc1Cl`, the inhibition came to 3.26%.
Still for that read-out and setting: the same measure for `c1ccc(Oc2ccc(Nc3ncc(-c4ccccc4)o3)cc2)cc1`: 1.51%.
Turning to `CN(C)CCCNc1nccc(-c2c(-c3ccc(F)cc3)nn3cc(C(F)(F)F)ccc23)n1`, the inhibition is -0.89%.
The same measure, in the same setting: for `COc1cc2ncn(-c3cc(OCc4ccccc4C(F)(F)F)c(C(C)=O)s3)c2cc1OC` the value was -0.06%; for `COc1ccc2cc(-c3c(-c4ccncc4)nc(-c4ccc([S+](C)[O-])cc4C)n3C)ccc2c1` (stereo not drawn), 0.29%; for `Fc1ccc(-c2ncn(C3CCNCC3)c2-c2ccnc(Oc3ccc4c(c3)OCO4)n2)cc1`, 0.33%.
Consider `NC(=O)c1cc(-c2ccc(F)cc2)cc(-c2ccncc2)c1N`, for which the inhibition amounted to 3.85%.
For the compound `CCC(=O)Nc1ccc(C)c(-c2ccc(C(=O)NCC3CC3)cc2)c1`, the inhibition is 2.71%.
For `c1ccc(-c2n[nH]cc2-c2ccnc(-c3ccc(OCCN4CCOCC4)cc3)c2)nc1`, the inhibition turned out to be 5.88%.
Take `O=C(NCC1CC1)c1ccc(-c2cccc(C(=O)NC3CC3)c2)cc1`: the inhibition was determined as 2.43%.
For `NC(=O)Cc1ccccc1Oc1nccc(-c2c(-c3ccc(F)cc3)ncn2C2CCNCC2)n1`, the inhibition came to 3.01%.

The target of the next assay is T1, Tyrosine-protein kinase TXK (Homo sapiens). The conditions noted are these: at 1 µM.
Turning to `NC(=O)c1ccc(Oc2nccc(-c3c(-c4ccc(F)cc4)ncn3C3CCNCC3)n2)cc1`, the inhibition was 6.85%.
On to `Fc1ccc(-c2ncn(CCCN3CCOCC3)c2-c2ccncc2)cc1`, for which the inhibition was 2%.
On the same count and under the same terms, the same measure for `COc1cccc(/C=N/Nc2ncnc3c2cnn3-c2cccc(OC)c2)c1`: 2.61%; for `N#Cc1ccc(Oc2nccc(-c3c(-c4ccc(F)cc4)ncn3C3CCNCC3)n2)cc1`: 1.69%.
With `COc1ccc(-c2ccc3c(NC(=O)C4CC4)n[nH]c3n2)cc1`, the inhibition amounted to 2.53%.
Regarding `O=C(Nc1n[nH]c2cc(-c3ccccc3)ccc12)C1CC1`, the inhibition was found to be 17.7%.
As to `COC(=O)Nc1nc2ccc(Sc3ccc(NC(=O)Nc4cc(C(F)(F)F)ccc4F)cc3)cc2[nH]1`, the inhibition came to 4.98%.
Still for that read-out and setting: for `CN(c1ccc(NC(=O)Nc2c(Cl)cccc2Cl)cc1)c1ccnc(Nc2cccc(CS(C)(=O)=O)c2)n1` the value was 21.1%.
Consider `O=C1Nc2ccc(I)cc2C1=Cc1cc(Br)c(O)c(Br)c1`, for which the inhibition worked out at 6.98%.
`Clc1ccc(CNc2nccc(-c3cnn4ncccc34)n2)cc1`: the inhibition turned out to be 6.82%.
For `C/C(Nc1ccc(S(N)(=O)=O)cc1)=C1/C(=O)Nc2ccccc21`, the inhibition was -0.74%.
Same read-out and setting: for `CCc1nccc2c1nc(-c1nonc1N)n2CC` the value was 7.06%; for `NC(=O)c1cc(-c2ccncc2)cc(-c2ccccc2)c1N`, 76.1%.
Consider `COc1cc(Nc2ncc(-c3ccccc3)o2)cc(OC)c1OC`, for which the inhibition was 16.2%.
Same read-out and setting: for `NS(=O)(=O)c1ccc(N/N=C2\C(=O)Nc3ccc(-c4cnco4)cc32)cc1` the value was 0.12%; for `COc1cc2ncn(-c3cc(OCCc4ccccc4)c(C(N)=O)s3)c2cc1OC`, 3.1%; for `Cc1nnc(-c2ccc(C)c(-c3ccc(C(=O)NCc4ccc(Cl)cc4)cc3)c2)o1`, -1.48%.
Regarding `C#Cc1cccc(Nc2ncnc3ccc(OCCCCNCCS(C)(=O)=O)cc23)c1`, the inhibition stood at 7.94%.
Still for that read-out and setting: for `COc1cccc(-n2cnc3c(N/N=C/c4ccncc4)ncnc32)c1` the value was 4.69%; for `COc1ccc2cc(-c3c(-c4ccncc4)nc(-c4ccc(S(C)(=O)=O)cc4C)n3C)ccc2c1`, 5.35%.
Same read-out and setting: for `COc1ccc2ncn(-c3cc(O[C@H](C)c4ccccc4Cl)c(C(N)=O)s3)c2c1` the value was -1.33%; for `O=C1NC(=O)C(c2cccc(Cl)c2)=C1Nc1ccc(Cl)c(C(=O)O)c1`, 2.53%.
`CN1CCN(CCCNc2nc3ccc(Oc4ccc(NC(=O)Nc5cc(C(F)(F)F)ccc5F)cc4)cc3[nH]2)CC1`: the inhibition came out at 5.01%.
Regarding `C[C@@H](Oc1cc(-n2cnc3ccc(OC4CCN(C)CC4)cc32)sc1C(N)=O)c1ccccc1Cl`, the inhibition came to 19%.
As for `c1ccc(Oc2ccc(Nc3ncc(-c4ccccc4)o3)cc2)cc1`, the inhibition was 3.57%.
With `CN(C)CCCNc1nccc(-c2c(-c3ccc(F)cc3)nn3cc(C(F)(F)F)ccc23)n1`, the inhibition came to 0.21%.
In the case of `COc1cc2ncn(-c3cc(OCc4ccccc4C(F)(F)F)c(C(C)=O)s3)c2cc1OC`, the inhibition worked out at 5.24%.
Take `COc1ccc2cc(-c3c(-c4ccncc4)nc(-c4ccc([S+](C)[O-])cc4C)n3C)ccc2c1` (stereo not drawn): the inhibition was determined as 1.25%.
Regarding `Fc1ccc(-c2ncn(C3CCNCC3)c2-c2ccnc(Oc3ccc4c(c3)OCO4)n2)cc1`, the inhibition was found to be 3.68%.
On to `NC(=O)c1cc(-c2ccc(F)cc2)cc(-c2ccncc2)c1N`, for which the inhibition amounted to 12.4%.
For `CCC(=O)Nc1ccc(C)c(-c2ccc(C(=O)NCC3CC3)cc2)c1`, the inhibition amounted to 1.4%.
For `c1ccc(-c2n[nH]cc2-c2ccnc(-c3ccc(OCCN4CCOCC4)cc3)c2)nc1`, the inhibition was found to be 6.57%.
Same read-out and setting: for `O=C(NCC1CC1)c1ccc(-c2cccc(C(=O)NC3CC3)c2)cc1` the value was 5.31%; for `NC(=O)Cc1ccccc1Oc1nccc(-c2c(-c3ccc(F)cc3)ncn2C2CCNCC2)n1`, 4.27%.

Usually inhibition stands for the drop in the measured response relative to a control, in per cent.

The values are drawn from ChEMBL document CHEMBL1961873, “Compounds: GSK PKIS; Assays: Nanosyn kinase panel” (2012).
